Experimental data as given in PubChem BioAssay (NCI).
“And” between values parts separate entries of the source, which are not always exact repeats. Identical values can stand only once. Compounds without any hit were thinned out: in the full panel of roughly 83,000, 20% have a hit.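 Values shown are percent growth following 48 h exposure of cells in 96-well plates to a single concentration of compound; below 10 was considered active.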 The source made the active and inactive calls.

Tests used:
Test in all cases: NCI-60 one-dose screen, 48 h (100 = growth as untreated, 0 = no growth, -100 = all killed)
Details in all cases: 10 µM unless noted
SR leukemia = tested on: SR leukemia
RPMI-8226 leukemia = tested on: RPMI-8226 leukemia
OVCAR-5 ovarian = tested on: OVCAR-5 ovarian
OVCAR-4 ovarian = tested on: OVCAR-4 ovarian
SK-OV-3 ovarian = tested on: SK-OV-3 ovarian
IGROV1 ovarian = tested on: IGROV1 ovarian
OVCAR-3 ovarian = tested on: OVCAR-3 ovarian
HS 578T breast = tested on: HS 578T breast
NCI/ADR-RES ovarian = tested on: NCI/ADR-RES ovarian
OVCAR-8 ovarian = tested on: OVCAR-8 ovarian

SMILES	growth (SR leukemia)	growth (RPMI-8226 leukemia)	growth (OVCAR-5 ovarian)	growth (OVCAR-4 ovarian)	growth (SK-OV-3 ovarian)	growth (IGROV1 ovarian)	growth (OVCAR-3 ovarian)	growth (HS 578T breast)	growth (NCI/ADR-RES ovarian)	growth (OVCAR-8 ovarian)
Cc1cc(N)c2ccccc2[n+]1CCCCCCCCCC[n+]1c(C)cc(N)c2ccccc21	-53% (active) and 3.2% (active)	9.49% (active) and -11.6% (active)	-58.1% (active)	21.2% (inactive) and 19.8% (inactive)	9.8% (active) and -29.2% (active)	4.94% (active) and -18.4% (active)	-16.7% (active) and 15% (inactive)	34.7% (inactive)	66.2% (inactive) and 64.1% (inactive)	–
CCCCCCCCCCCCCCCC[N+](C)(CCO)Cc1cnc[nH]1 (stereo not drawn)	–	-58.3% (active)	-13.7% (active)	-1.06% (active)	-21% (active)	-54.5% (active)	-36.9% (active)	-19.4% (active)	94.5% (inactive)	–
CCOc1ccc(-c2nc3ccc(-c4nc5ccc(N6CCN(C)CC6)cc5[nH]4)cc3[nH]2)cc1	–	-4.63% (active)	-45.8% (active)	-65.1% (active)	-93.7% (active)	-82.9% (active)	-100% (active)	-58.3% (active)	61% (inactive)	-38.2% (active)
CN(C)c1ccc(C(=C2C=CC(=[N+](C)C)C=C2)c2ccc(N(C)C)cc2)cc1 (tested in a mixture with another compound)	–	-52.6% (active)	-66.9% (active)	-40.1% (active)	-81.1% (active)	-63.8% (active)	-93.5% (active)	–	-4.74% (active)	-23.2% (active)
O=C1NC(=O)/C(=C/C=C/c2ccccc2)S1	–	38.8% (inactive)	92.5% (inactive)	70.1% (inactive)	74.7% (inactive)	-6.36% (active)	58.3% (inactive)	–	42.9% (inactive)	–
Oc1c(Cl)c2ccccc2c2ccccc12	99.2% (inactive)	102% (inactive)	129% (inactive)	98.1% (inactive)	111% (inactive)	117% (inactive)	107% (inactive)	–	67.6% (inactive)	–
N#CC1C(=O)SC2c3ccccc3C(=O)c3ccccc3C12 (stereo not drawn)	90.1% (inactive)	94.6% (inactive)	105% (inactive)	99.1% (inactive)	98.2% (inactive)	110% (inactive)	109% (inactive)	–	104% (inactive)	–
CCN(CC)CC(C)(C)C(=O)/C=C/c1ccc(Cl)c(Cl)c1	10.3% (inactive)	2.2% (active)	-43.1% (active)	30.3% (inactive)	42.7% (inactive)	-7.68% (active)	-66.3% (active)	–	-12.6% (active)	–
C1=C(c2ccccc2)C(c2ccc(OCCN3CCCCC3)cc2)Oc2ccccc21 (stereo not drawn)	-0.379% (active)	15.5% (inactive)	72.4% (inactive)	64% (inactive)	74% (inactive)	44.2% (inactive)	65.6% (inactive)	–	68.4% (inactive)	–
CNc1ccc(N)cc1	119% (inactive)	–	106% (inactive)	89.6% (inactive)	114% (inactive)	101% (inactive)	112% (inactive)	109% (inactive)	87.6% (inactive)	113% (inactive)
NC(=S)N/N=C/c1ccc(Cl)s1	95.6% (inactive)	100% (inactive)	111% (inactive)	109% (inactive)	109% (inactive)	106% (inactive)	105% (inactive)	–	108% (inactive)	–
Oc1c(Br)c(Br)c(O)c(Br)c1Br	63.2% (inactive)	104% (inactive)	129% (inactive)	68.7% (inactive)	156% (inactive)	115% (inactive)	5.11% (active)	–	102% (inactive)	–
N#CSCc1ccc(Cl)c(CSC#N)c1	8.52% (active)	23.9% (inactive)	68.7% (inactive)	48.7% (inactive)	90.1% (inactive)	59.4% (inactive)	46.3% (inactive)	49% (inactive)	45.5% (inactive)	–
O=C(/C=C\c1ccccc1)N1c2ccccc2CC1c1c[nH]c2ccccc12 (stereo not drawn)	73.5% (inactive)	55.9% (inactive)	76.8% (inactive)	62% (inactive)	60.5% (inactive)	47.3% (inactive)	75% (inactive)	–	73.6% (inactive)	–
Cn1c2c(c3ccccc31)CCN1C[C@@H]3CCCC[C@H]3C[C@@H]21	14.1% (inactive)	16.7% (inactive)	25% (inactive)	40.9% (inactive)	9.15% (active)	–	-74.3% (active)	–	-36.1% (active)	–
CN(Cc1cnc2nc(N)nc(N)c2n1)c1ccc(C(=O)NC(CCC(=O)O)C(=O)O)cc1 (stereo not drawn)	–	37.3% (inactive)	44.9% (inactive)	61.3% (inactive)	59.3% (inactive)	31.2% (inactive)	37.8% (inactive)	76.6% (inactive)	26.7% (inactive)	24% (inactive)
Cc1cc2nc(CS)[nH]c2cc1C	45.9% (inactive)	28.7% (inactive)	96.8% (inactive)	85.5% (inactive)	87.1% (inactive)	74.5% (inactive)	82.6% (inactive)	103% (inactive)	95.7% (inactive)	–
O=C1C=CC(=O)N1C1c2ccccc2-c2ccccc21	-26.9% (active)	90.7% (inactive)	109% (inactive)	110% (inactive)	96.5% (inactive)	99.4% (inactive)	35.4% (inactive)	–	100% (inactive)	–
Oc1c(Br)cc(Cl)cc1C(c1cc(Cl)cc(Br)c1O)C(Cl)(Cl)Cl	28.5% (inactive)	–	42% (inactive)	–	32.5% (inactive)	24.8% (inactive)	12.7% (inactive)	21.2% (inactive)	7.13% (active)	14.3% (inactive)
O[C@H]1[C@H]2c3cc4c(cc3CN3CCC(=C[C@@H]1O)[C@H]23)OCO4	32.7% (inactive)	23.1% (inactive)	34.5% (inactive)	16.5% (inactive)	22% (inactive)	40.8% (inactive)	34.5% (inactive)	42.7% (inactive)	19.1% (inactive)	–
CN1c2ccccc2C(C)(C)C12C=Cc1cc(O)ccc1O2 (stereo not drawn)	–	-22.8% (active)	82.5% (inactive)	72.9% (inactive)	71.4% (inactive)	-7.4% (active)	4.21% (active)	-7.66% (active)	26.4% (inactive)	67.3% (inactive)
CCCCCCC(C)c1ccccc1O (stereo not drawn) (tested in a mixture with another compound)	–	95.6% (inactive)	104% (inactive)	–	–	111% (inactive)	111% (inactive)	101% (inactive)	98.6% (inactive)	110% (inactive)
CC1SC(=S)N(c2ccc(Cl)cc2)C1=O (stereo not drawn)	–	94.8% (inactive) and 79.6% (inactive)	91.3% (inactive) and 89.6% (inactive)	97.5% (inactive) and 91.3% (inactive)	117% (inactive) and 99.4% (inactive)	128% (inactive) and 92.5% (inactive)	93.3% (inactive) and 97.7% (inactive)	161% (inactive) and 132% (inactive)	103% (inactive)	101% (inactive)
CN(C)CCOc1ccc2c(c1)C(=O)/C(=C\c1ncc([N+](=O)[O-])n1C)C2	–	9.88% (active)	-21.1% (active)	-49.1% (active)	-42.6% (active)	-47.7% (active)	-59% (active)	21.1% (inactive)	-1.71% (active)	–
